Assay outcomes deposited in PubChem BioAssay by National Center for Advancing Translational Sciences (NCATS).
In the library only some 7.3% were active in any assay of this set; here they are far more common.
ELG1 genotoxic: qHTS screen for small molecules that induce genotoxicity in human embryonic kidney (HEK293T) cells expressing luciferase-tagged ELG1; HEK293T ELG1-luciferase reporter, luminescence, 16 h; 330,000 compounds, 1.3% hits; Potency, µM (highest dose often 46 µM), inactives show at the top dose activity change, positive = activation, actives largely listed as activators; further: % of control where 0% means no effect; nearly all actives have a fitted effect of over 60% in size
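HEK293T cells expressing luciferase-tagged ELG1 were treated with compound or DMSO for 16 hr at 37°C. Luciferase activity was then read after 30 min with ONE-Glo at room temperature; rising signal flags genetic stress.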
KinaseGlo FLuc: Counterscreen for Luciferase (Kinase-Glo TM) Inhibition; Luciferin 4-monooxygenase (Photuris pensylvanica), Q27757; Kinase-Glo luciferase, ATP luminescence, 8 min; Potency, µM (doses to about 38.3 µM), without a hit: top-dose activity change, negative = inhibition, most hits filed as inhibitors; 200,000 compounds, 0.28% hits; AID 1379, 2008; further: on the % scale 0 is the no-effect control and ±100 the full control effect; nearly all actives have a fitted effect of over 60% in size
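Luminescence was the read-out, taken after 8-minute incubation at ambient temperature. Luciferase turned over luciferin with 10 uM ATP in imidazole pH 7.2 buffer containing KCl, MgCl2, Tween 20 and BSA.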
SMN2 splice up: qHTS Assay for Enhancers of SMN2 Splice Variant Expression; HEK293 SMN2-luciferase splicing reporter, luminescence, 30-36 h; Potency, µM (highest dose often 46.1 µM), for the others: top-dose activity change, positive = activation, actives largely listed as activators; 210,000 compounds, 2.8% hits; AID 1458, 2008; further: % of control where 0% means no effect; nearly all actives have a fitted effect of over 55% in size
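qHTS luciferase splicing reporter: luminescence rises when SMN2 exon 7 is included in transfected HEK293 cells. Compound exposure lasted 30-36 h at 37C, with 4.5 mM final sodium butyrate as control, followed by a ONE-Glo read.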
FLuc counter: qHTS profiling assay for firefly luciferase inhibitor/activator using purifed enzyme and Km concentrations of substrates (counterscreen for miR-21 project). Luciferin 4-monooxygenase (Photinus pyralis), P08659. purified FLuc, Km substrates, luminescence inhibition. Potency, µM (titrated, usually from 57.5 µM), without a hit: at the top dose activity change, negative = inhibition, actives largely listed as inhibitors. 360,000 compounds, 6.9% hits;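 further: plate controls were vehicle for no effect and reference inhibitor for full effect; nearly all actives have a fitted effect of over 55% in size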
Target sequence (P08659 whole entry, looked up): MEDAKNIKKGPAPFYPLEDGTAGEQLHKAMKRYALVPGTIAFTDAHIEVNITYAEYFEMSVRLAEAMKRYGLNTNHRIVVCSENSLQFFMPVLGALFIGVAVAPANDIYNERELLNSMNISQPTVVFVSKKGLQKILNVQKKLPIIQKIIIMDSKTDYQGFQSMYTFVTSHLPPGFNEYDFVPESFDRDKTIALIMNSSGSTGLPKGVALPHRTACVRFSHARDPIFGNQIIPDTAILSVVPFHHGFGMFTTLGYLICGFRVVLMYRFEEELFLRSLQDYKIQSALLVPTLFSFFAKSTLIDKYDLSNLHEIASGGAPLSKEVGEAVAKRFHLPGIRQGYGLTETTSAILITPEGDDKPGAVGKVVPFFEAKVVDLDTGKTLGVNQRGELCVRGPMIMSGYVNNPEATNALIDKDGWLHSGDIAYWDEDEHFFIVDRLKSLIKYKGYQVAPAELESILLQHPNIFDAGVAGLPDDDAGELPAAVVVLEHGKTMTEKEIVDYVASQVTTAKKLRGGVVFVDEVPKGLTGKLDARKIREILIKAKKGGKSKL
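Purified P. pyralis luciferase (10nM final) with 10uM D-luciferin and 10uM ATP (Km levels) in 50mM Tris acetate pH 7.5, 10mM Mg acetate, 0.01% Tween-20, 0.05% BSA; qHTS 6-point titration, ~60 µM downward; luminescence read.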
Rab9 promoter act: qHTS Assay for Rab9 Promoter Activators; Potency, µM (highest dose often 9.22 µM), without a hit: at the top dose activation, negative = inhibition, usual class: activators; 320,000 compounds, 2.8% hits; Huh7 Rab9 promoter-luciferase reporter, luminescence, 24 h; further: % of control where 0% means no effect; nearly all actives have a fitted effect of over 60% in size
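Huh7 cells stably carrying a Rab9 promoter-luciferase reporter, 1500 cells per well in OP-MEM I with 10% FBS, treated with compound 24 hours at 37C. Luciferase activity read by luminescence after 10 minutes with Amplite reagent.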
NPC1 promoter act: qHTS Assay for NPC1 Promoter Activators; Huh7 NPC1 promoter luciferase reporter, 24 h; Potency, µM (highest dose often 9.22 µM), inactives show at the top dose activation, most hits filed as activators; 320,000 compounds, 2.4% hits; further: % of control where 0% means no effect; nearly all actives have a fitted effect of over 60% in size
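Quantitative HTS used a cell-based reporter: Huh7 cells stably bearing the NPC1 promoter upstream of luciferase were treated with compounds for 24 h, and promoter activation was read as luminescence.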
Starred values were filed as active, the others as inactive; ? = inconclusive; . = no result shown; [ ] = dose if it differs, or a comment. The call rests on the fitted dose curve; in most records, active means well fitted curve in the direction sought with a large enough effect; inconclusive means small, poorly fitted or top-dose-only effect, or another doubt; inactive means no such curve, though single readings can be large; an effect the other way counts as inactive or inconclusive. Potency means the concentration at half of the fitted maximal effect.

SMILES	ELG1 genotoxic	KinaseGlo FLuc	SMN2 splice up	FLuc counter	Rab9 promoter act	NPC1 promoter act
C=CCNc1nc2c3ccccc3n(C(C)=O)c2s1	?	-2.6%	-3.0%	23.9µM*	23.4%	21.4%
COc1ccc(S(=O)(=O)NCc2cccn2Cc2cccc(C)c2)cc1OC	.	.	.	2.6%	.	.
CNS(=O)(=O)c1cccc(C(=O)Nc2cccc(Cl)c2)c1	0.8%	-0.6%	-18.5%	?	26.5%	19.0%
Cc1nnc(SCc2ccc3c(c2)OCO3)s1	20.6µM*	1.2%	12.7%	?	?	20.5%
Cc1ccccc1Cn1nnc(C(=O)Nc2ccc3c(c2)OCCO3)c1N	18.5%	.	.	3.01µM*	1.78µM*	2.82µM*
O=C(Nc1ccc2c(c1)CCC2)c1c(F)cccc1Cl	9.2µM*	-0.5%	14.1µM*	9.53µM*	1.26µM*	1.58µM*
COc1ccc(-c2cc(NCc3ccc(C)cc3)n3cnnc3n2)cc1	.	.	-3.8%	-6.3%	.	.
CC(C)Oc1cccc(-c2cc(C(=O)N3CCN(S(C)(=O)=O)CC3)c3ccccc3n2)c1	-15.1%	-3.9%	?	3.01µM*	24.7%	20.4%
O=C(Nc1ccc2c(c1)CCC2)c1ccc(F)cc1	1.64µM*	-3.0%	2.24µM*	1.07µM*	0.447µM*	0.708µM*
Cc1ccc(NC(=O)CCN2C(=O)c3ccccc3Sc3ncccc32)cc1	0.3%	.	.	-4.5%	-9.8%	2.1%
O=c1sc(N2CCN(c3ccccc3F)CC2)nc2ccsc12	7.31µM*	2.7%	12.6µM*	2.69µM*	0.794µM*	1.41µM*
CCc1cccc(C)c1NS(=O)(=O)c1cc2[nH]c(=O)c(=O)[nH]c2cc1C	.	.	.	2.4%	.	.
Cc1oc(=O)c(NC(=O)c2ccccc2)cc1C(=O)c1ccccc1	?	-1.1%	26.0%	15.1µM*	2.24µM*	?
CCN(CC)c1ccc(/C=N/NC(=O)c2ccc3c(c2)OCCO3)cc1	3.7%	.	.	7.57µM*	-0.1%	15.4%
Fc1ccc(Nc2nc(N/N=C/c3ccco3)nc(N3CCCCC3)n2)cc1	-13.7%	-4.3%	-24.0%	26.9µM*	-3.5%	-8.1%
CC(C)c1ccc(NC(=O)Cc2ccc(NC3=NC4CS(=O)(=O)CC4S3)cc2)cc1 (configuration not stated)	13.2%	.	.	21.3µM*	18.9%	1.9%
O=C(O)c1[nH]c2c([N+](=O)[O-])cc([N+](=O)[O-])cc2c1C(=O)O	.	-3.7%[7.66 µM]	-1.3%[9.22 µM]	.	.	.
O=C(Nc1ccc(Cl)cc1Cl)c1csc(-c2cccnc2)n1	12.8%	.	.	?	?	2.82µM*
C[C@@]12CCC(O)C[C@H]1CCc1ccccc12 (some centres not stated)	.	-0.6%	-1.4%	.	.	.
NS(=O)(=O)c1ccc2nc(NC(=O)CS(=O)(=O)c3ccccc3)sc2c1	-0.5%[9.26 µM]	.	.	-13.4%	9.2%	-3.1%
COc1cc(NC(=O)c2nn(-c3ccc(F)cc3)c(=O)n(C)c2=O)cc(OC)c1OC	.	.	.	-3.7%	.	.
Cc1ccc2oc(C(=O)Nc3sc4c(c3C(=O)NCc3ccccc3)CCCC4)cc(=O)c2c1	.	.	1.7%	0.6%	.	.
O=C(Nc1nc2ccc([N+](=O)[O-])cc2s1)C1CCCO1 (configuration not stated)	?	0.9%	?	15.1µM*	2.24µM*	?
CCCSc1nnc(-c2c[nH]c3ccccc23)n1C	?	-0.5%	-20.5%	15.1µM*	24.1%	21.5%
Cc1cc(Br)c2c(c1)/C(=C/C(=O)c1cccs1)C(=O)N2	4.8%	1.4%	3.3%	-18.2%	-13.6%	-9.0%
SMILES	ELG1 genotoxic	KinaseGlo FLuc	SMN2 splice up	FLuc counter	Rab9 promoter act	NPC1 promoter act
CCN(c1ccccc1)S(=O)(=O)c1ccc2[nH]cc(C(=O)NCc3ccc(C)cc3)c(=O)c2c1	.	.	.	-5.3%	.	.
O=C(C1COc2ccccc2O1)N1CCN(c2nc3c(F)cccc3s2)CC1 (configuration not stated)	.	.	.	-5.3%	.	.
N#CC(Cc1ccc(O)c(O)c1)C(=O)N1CCc2ccccc21 (configuration not stated)	.	-2.8%	?	.	.	.
COC(=O)CC1[C@@]2(C)C[C@]34OC5(C)OC6(C7CC(=O)OC(c8ccoc8)[C@]7(C)CCC6(O5)[C@]13C)C(OC(C)=O)[C@]4(OC(C)=O)C2OC(C)=O (some centres not stated)	.	0.8%	-13.5%	.	.	.
O=C(OCC(=O)c1ccccc1Cl)c1cnccn1	1.0%	-3.3%	-6.0%	?	2.4%	-6.3%
CCCS(=O)(=O)Nc1cccc(-c2cn3ccc(C)cc3n2)c1	.	.	12.6µM*	12µM*	.	.
COc1ccc(NC(=O)c2cc3cc(OC)ccc3oc2=N)cc1	9.8%	6.3%	-22.0%	9.53µM*	-0.6%	8.8%
CCOc1ccc(S(=O)(=O)NCCc2sc3nc(-c4ccc(F)cc4)nn3c2C)cc1	.	.	.	5.8%	.	.
COc1cc(C(=O)N(Cc2ccc(F)cc2)Cc2ccco2)cc(OC)c1OC	.	.	-3.1%	-6.7%	.	.
COc1ccc(/C(N)=N/OC(=O)CSc2ccccc2)cc1OC	18.4µM*	-1.8%	12.3%	23.9µM*	17.5%	27.4%
CCC(=O)Nc1nc(-c2ccc3c(c2)OCCO3)cs1	2.06µM*	1.3%	2.51µM*	6.01µM*	3.16µM*	0.501µM*
COc1ccc(-n2ncc3c(NC4CCCC4)ncnc32)cc1	.	.	.	1.35µM*	.	.
CCc1ccc(OCC(=O)Nc2ncn[nH]2)c(Br)c1	.	.	?	1.07µM*	.	.
CCN(C(=O)c1cnc(N2CCOCC2)c2ccccc12)c1cc(C)ccc1C	.	.	.	-1.5%	.	.
CCS(=O)(=O)n1nc(-c2ccccc2)cc1N	0.0%	-0.6%	-0.6%	0.2%	0.8%	4.9%
O=C(NCc1cn2ccccc2n1)c1ccco1	23.4%	-3.7%	14.9%	-5.4%	2.9%	6.6%
Cc1ccc(C(=O)COC(=O)c2ccc(O)cc2)cc1	?	-4.5%	.	10.7µM*	3.16µM*	?
CCOc1ccc2nc(SCC(=O)N(C)C)[nH]c2c1	16.4µM*	0.0%	23.5%	19µM*	3.55µM*	3.98µM*
CCc1nnc(SCc2ccc(F)cc2Cl)c2cc3sc(C)cc3n12	.	.	.	-0.4%	.	.
O=C(NN1C(=O)/C(=C/C=C/c2ccco2)SC1=S)c1ccncc1	-0.1%	.	.	21.3µM*	2.7%	-3.3%
COc1ccc(OC)c(CNC(=O)C(C)n2c(C)c3cnn(-c4ccccc4)c(=O)c3c2C)c1 (configuration not stated)	.	.	-3.8%	-6.9%	.	.
Cc1ccc(C2=NNC(c3cccc(F)c3)S2)cc1 (configuration not stated)	-23.1%	-22.7%	1.58µM*	0.426µM*	0.501µM*	0.562µM*
C=CCOC(=O)Cn1cnc2c(sc3nc(C)cc(C)c32)c1=O	?	.	.	10.7µM*	?	?
COc1cc(C(=O)Nc2ccc3ccccc3c2)cc(OC)c1OC	?	.	.	19µM*	-0.1%	-20.5%
